The list is a sample of the results.
aSyn 5UTR act: Activators working through SNCA 5'UTR binding (MLPCN); alpha-synuclein 5'UTR reporter, activators screen; activity score, % (tested at 7.5 µM), hits read low; 300,000 tested, 7.1% active; AID 1814; in the data active means activity score below about -60%
* hit, by the source's call.

For CC(C)Sc1nc(N)nc(-c2cccs2)c1C#N the results were aSyn 5UTR act -146*.
Screening Cc1nc(C)c(-c2csc(Nc3cccc(O)c3)n2)s1 returned aSyn 5UTR act -156*.
For Fc1ccc(NC(=S)Nc2cccc3ccccc23)cc1 the results were aSyn 5UTR act -84*.
For O=C(O)C1CC=CCC1C(=O)Nc1ccc2c(c1)OCCO2 (configuration not stated) the results were aSyn 5UTR act -73*.
Screening Cc1ccc(Nc2cc(C)nc(-c3ccccc3O)n2)cc1 returned aSyn 5UTR act -116*.
COc1cccc(C(=O)Nc2ccc(C(=O)c3ccccc3)cc2)c1 was read as aSyn 5UTR act -94*.
For Cc1ccc(Cn2nnnc2CN2CCC(c3nc4ccc(Cl)cc4[nH]3)CC2)cc1 the results were aSyn 5UTR act 78.
Screening COCC(=O)Nc1c(C(=O)Nc2ccccc2OC)oc2ccccc12 returned aSyn 5UTR act -147*.
`COc1ccc(C(=O)/C=C/c2ccccc2)c(OC)c1` gave aSyn 5UTR act -277*.
For CC1CCc2nc(NC(=O)c3ccco3)sc2C1 (configuration not stated) the results were aSyn 5UTR act 88.
CCOC(=O)c1ccc(N2Cc3ccccc3C2)cc1O was read as aSyn 5UTR act -122*.
CCN(Cc1ccc(OC)c(F)c1)C(=O)CCl was read as aSyn 5UTR act -74*.
`Cc1c(Br)c(C(=O)N2CCc3ccccc32)nn1C` gave aSyn 5UTR act -127*.
Screening COc1cc(/C=N/NC(=O)c2ccncc2)ccc1OCC(=O)Nc1ccc(C)c(C)c1 returned aSyn 5UTR act -76*.
COc1ccc2c(c1)CC/C(=C/c1ccccn1)C2=O was read as aSyn 5UTR act -81*.
`CN(C)c1ccnc2sc(C(=O)c3ccc(Br)cc3)c(N)c12` gave aSyn 5UTR act -85*.
`CCc1ccccc1NC(=O)c1cnc2scc(C)n2c1=O` gave aSyn 5UTR act -99*.
Screening O=C(Nc1ccon1)c1ccc(N2CCCCC2)c([N+](=O)[O-])c1 returned aSyn 5UTR act -143*.
For CN1CCN(C(=O)c2ccc3c(c2)NC(=O)/C(=C/c2ccccc2)S3)CC1 the results were aSyn 5UTR act -88*.
Screening CSc1nsc(SCC(=O)Nc2ccc(C(C)=O)cc2)n1 returned aSyn 5UTR act -262*.
Screening CC(C)(C)Nc1nc(Cl)nc(Nc2ccccc2)n1 returned aSyn 5UTR act -136*.
`O=C(CC1NCCNC1=O)Nc1ccc(Cl)c(Cl)c1` (configuration not stated) gave aSyn 5UTR act -92*.
CCOC(=O)Cn1cnc2c(cnn2-c2ccc(Cl)cc2)c1=O was read as aSyn 5UTR act -65*.
`CCN1CCN(C(=O)c2cc3c(s2)-c2c(C)cccc2OC3)CC1` gave aSyn 5UTR act -141*.
Cc1cccc(NC(=O)C(=O)NCc2ccccn2)c1 was read as aSyn 5UTR act -70*.
Screening CCOC(=O)N1CCN(C(=O)c2cc(COc3ccc(F)cc3F)on2)CC1 returned aSyn 5UTR act -65*.
